Reference: PubChem BioAssay (NCATS)
A number with no mark means an inactive call. Entries that show only a call come without a potency. Active and inactive are the calls of the source. Calls follow the shape of the dose curve; as a rule, active = well fitted inhibition curve with a large enough effect; inconclusive = small, poorly fitted or top-dose-only effect; inactive = flat fitted curve, though single readings scatter. *1 amine or outer side, *2 acyl side, *3 side chain or, on linkers, in order; H or OH if unused. Where a SMILES comes first, the peptide text is derived from it. Bridges are numbered along the chain shown (N, C = ends). [ ]: non-standard residue; d: D form. The star is where a group is joined. ξ: configuration not given here. ξhTyr(3S-OH,4S-OH,3'-OSO3H) = NC(C(=O)O)[C@H](O)[C@@H](O)c1ccc(O)c(OS(=O)(=O)O)c1; Orn(4R-OH,5R-OH) = O=C([C@H](C[C@@H](O)[C@@H](O)N[*:3])N[*:1])[*:2]; X2 = CCCCCOc1ccc(-c2cc(-c3ccc(C(=O)*)cc3)no2)cc1; X3 = C[C@H]1CN([*:1])C(C(=O)[*:2])[C@H]1O; ξGln(3R-OH) = NC(=O)C[C@@H](O)C(N)C(=O)O; ξPro(4R-OH) = O=C(O)C1C[C@@H](O)CN1; ξThr(3R) = C[C@@H](O)C(N)C(=O)O

System: Nanoluciferase (engineered Oplophorus gracilirostris luciferase)
Assay: Primary Nanoluciferase (NLuc) qHTS assay for identification of artifact compounds. (AID 1845222);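 also: NLuc secreted into diluted conditioned medium of S16 cells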
Settings: NLuc-conditioned medium, Nano-Glo luminescence, 5 min; series mostly up to 54.1 µM
Outline: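 qHTS format, against NLuc in S16 cell-conditioned medium. Nano-Glo substrate 1:100 was added after 15 min at room temperature. Luminescence was taken after a further 5 min.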

SMILES | Potency | activity, negative = inhibition
CCC(C)/C=C(C)/C=C/C1=CC2=C(Cl)C(=O)C(C)(O)C(=O)C2(O)C(OC)O1 (centres undefined) | inactive | 
CC1OC(OC2C(OC3C(O[C@H]4CC[C@@]5(C)C(CC[C@]6(C)C5C(=O)CC5=C7CC(C)(C)CC(O)[C@]7(C)CC[C@]56C)C4(C)C)OC(C(=O)O)C(O)C3O)OCC(O)C2O)C(O)C(O)C1O (some centres undefined) |  | -10.9% [at 11.6 µM]
CCC/C=C/C=C/C1CC(O)C(O)C(=O)C1CO (centres undefined) | inactive | 
CC(C)=CCc1cc(O[C@@H]2O[C@H](CO[C@@H]3OC[C@](O)(CO)[C@H]3O)[C@@H](O)[C@H](O)[C@H]2O)ccc1O | inactive | 
O=C(CCc1ccccc1)c1c(O)c([C@@H]2O[C@H](CO)[C@@H](O)[C@H](O)[C@H]2O)c(O)c([C@@H]2O[C@H](CO)[C@@H](O)[C@H](O)[C@H]2O)c1O | inactive | 
COc1cc(CC2COC(c3ccc(OC4OC(CO)C(O)C(O)C4O)c(OC)c3)C2CO)ccc1O (centres undefined) | inactive | 
CC(=O)OC/C(=C/C(=O)O)CC[C@@H]1C(CO)=CC[C@@H]2C(C)(C)CCC[C@@]12C | inactive | 
CCCCCOc1ccc(-c2cc(-c3ccc(C(=O)N[C@H]4C[C@@H](O)[C@@H](O)NC(=O)C5[C@@H](O)[C@@H](C)CN5C(=O)C([C@H](O)CC(N)=O)NC(=O)C([C@H](O)[C@@H](O)c5ccc(O)c(OS(=O)(=O)O)c5)NC(=O)C5C[C@@H](O)CN5C(=O)C([C@@H](C)O)NC4=O)cc3)no2)cc1 (stereo partly drawn) (X2-[Orn(4R-OH,5R-OH)][ξThr(3R)][ξPro(4R-OH)][ξhTyr(3S-OH,4S-OH,3'-OSO3H)][ξGln(3R-OH)][X3]; lactam 1-C) | inactive | 
C/C=C(\C)C1C(C)=CC2CCC(OS(=O)(=O)O)C(C)C2C1/C=C/C=C/C(=O)O (centres undefined) | inactive | 
CC(=O)/C=C/C1(O)C(C)(C)CC(O)CC1(C)O (centres undefined) | inactive | 
C/C=C(\C)C(=O)OC[C@H]1O[C@@H](O[C@H]2[C@@H](O[C@H]3O[C@H](COC(=O)/C(C)=C/C)[C@@H](O)[C@H](O)[C@H]3O[C@@H]3O[C@H](CO)[C@@H](O)[C@H](OC(=O)/C(C)=C/C)[C@H]3O)O[C@H](COC(=O)/C(C)=C/C)[C@@H](O)[C@@H]2O)[C@H](O)[C@@H](O)[C@@H]1O |  | -1.03% [at 11.6 µM]
CC1=CC2=C(C)C(=O)C(C)(O)C(O)C2CO1 (centres undefined) | inactive | 
O=C(O)c1cccc(CN2C(=O)/C(=C(\c3ccccc3)c3ccc(Cl)cc3)c3ccccc32)c1 | inactive | 
CC1(CO)CC(O)C2(C)CCC3(C)C(=CCC4C5(C=O)CCC(OC6OC(C(=O)O)C(O)C(O)C6OC6OC(C(=O)O)C(O)C(O)C6O)C(C)(C)C5CCC43C)C2C1 (centres undefined) |  | -13.8% [at 11.6 µM]
COc1ccc(/C=C/C(=O)O[C@@H]2[C@@H](O)[C@@H](O)[C@H](O[C@H]3[C@@H]4C=CO[C@@H](O[C@@H]5O[C@H](CO)[C@@H](O)[C@H](O)[C@H]5O)[C@@H]4[C@@]4(CO)O[C@@H]34)O[C@H]2C)cc1 | inactive | 
COc1cc([C@@H](O[C@@H]2O[C@H](CO)[C@@H](O)[C@H](O)[C@H]2O)[C@@H]2CO[C@H](c3ccc(O)c(OC)c3)[C@H]2CO)ccc1O | inactive | 
COc1c2c(c(C)c3c1C(=O)OC3)OC1(C)CC(O)C34OC(OC)(CC(O)C3(C)C1C2)OC4(C)C (centres undefined) | inactive | 
Cn1c2ccc(NC(=O)c3ccccc3)cc2c(=O)n2nc(C(=O)O)cc12 | inactive | 
C/C(=C\C1CCC(C)C2CCC3(C)OC123)C(=O)O (centres undefined) | inactive | 
OC[C@@]1(O)CO[C@H](OC[C@H]2O[C@@H](OC(CCCCc3ccc(O)cc3)CCc3ccc(O)cc3)[C@H](O[C@H]3OC[C@](O)(CO)[C@H]3O)[C@@H](O)[C@@H]2O)[C@@H]1O (some centres undefined) | inactive | 

SMILES | Potency | activity, negative = inhibition
C=C1CCC2C(C)(C)CC(=O)CC2(C)C1CCC(C)CCO (centres undefined) | inactive | 
C=C1Cc2c(Cl)cc3[nH]c4c5c3c2[C@@]2(O)[C@@H]1C[C@@H]2C(C)(C)O[C@H]5C1CC[C@@]2(O)[C@@]35O[C@@H]3[C@H]3OC(C)(C)[C@H]3O[C@H]5CC[C@]2(C)[C@@]41C (some centres undefined) | inactive | 
CC1(C)CC[C@]2(C(=O)O[C@@H]3O[C@H](CO)[C@@H](O)[C@H](O)[C@H]3O)CC[C@]3(C)C(=CCC4[C@@]5(C)CC[C@H](OC6OC(C(=O)O)C(OC7OC(CO)C(O)C(O)C7O)C(O)C6O)C(C)(C)C5CC[C@]43C)C2C1 (some centres undefined) |  | 0% [at 11.6 µM]
C=C(CO)C(=O)O[C@H]1C[C@@]23O[C@@H]2CC/C(=C/[C@H]2OC(=O)C(=C)[C@H]12)CO[C@H]3O | inactive | 
NC(Cc1c[nH]c2ccc(O)cc12)C(=O)O (centres undefined) | inactive | 
C/C(=C\C(=O)C[C@@]12C(=O)O[C@]3(C)CC[C@H]1C[C@H]23)C(N)=O | inactive | 
C=C1CCC2(C(=O)OC3OC(CO)C(O)C(O)C3O)CCC3(C)C(=CCC4C5(C)CCC(OC6OC(CO)C(OC7OC(C)C(O)C(O)C7O)C(OC7OCC(O)C(O)C7O)C6O)C(C)(C)C5CCC43C)C2C1 (centres undefined) |  | 0.389% [at 11.6 µM]
CC1=CC(=O)C(=C(C)C)CC2C(C)(O)CCC12O (centres undefined) | inactive | 
COC(=O)[C@H](c1ccccc1Cl)N1CCC2SC(=O)C=C2C1 (some centres undefined) | inactive | 
COC(=O)c1cc(OC)cc(OC)c1C(=O)c1c(OC)cc2c(c1O)C1CCC(O)C(C)(O2)O1 (centres undefined) | inactive | 
C[C@@H]1O[C@@H](O[C@H]2[C@H](O)[C@@H](O)[C@H](OC[C@H]3O[C@@H](OC(=O)[C@]45CCC(C)(C)C[C@H]4C4=CCC6[C@@]7(C)C[C@@H](O)[C@H](O)[C@@](C)(CO)C7[C@H](O)C[C@@]6(C)[C@]4(C)CC5)[C@H](O)[C@@H](O)[C@@H]3O)O[C@@H]2CO)[C@H](O)[C@H](O)[C@H]1O (some centres undefined) |  | 1.41% [at 11.6 µM]
CC(=O)/C=C/C1(O)C(C)CC(O[C@@H]2O[C@H](CO)[C@@H](O)[C@H](O)[C@H]2O)CC1(C)C (some centres undefined) | inactive | 
COC(=O)C1(O)C(OC(C)=O)CCC2C3(CC(c4ccoc4)OC3=O)C(C)=CCC21C(=O)OC (centres undefined) | inactive | 
COC(=O)C1=CO[C@@H](O[C@@H]2O[C@H](CO)[C@@H](O)[C@H](O)[C@H]2O)[C@@H]2[C@@H](C)[C@@H](OC(=O)/C=C/c3ccccc3)[C@@H](O)[C@H]12 | inactive | 
C=CC(C)(O)CC/C=C(\C)C1CC=C(C)C(=O)O1 (centres undefined) | inactive | 
Cc1occc1C(=O)n1ccnc1 | inactive | 
O=C(Nc1cc(-c2ccccc2)nn1-c1ccccc1F)c1ccc([N+](=O)[O-])cc1 | inactive | 
CC[C@@H]1[C@H]2CCCCN3C(=O)C[C@H]([C@@H]4[C@H]1OC(=O)[C@H]4C)[C@@H]23 | inactive | 
CC(=O)c1ccc(O[C@@H]2OC[C@@H](O)[C@H](O)[C@H]2O[C@]2(CO)O[C@H](CO)[C@@H](O)[C@@H]2O)c(O)c1 | inactive | 
